The values that follow come from PubChem BioAssay.

For test [1], the target named is Nuclear receptor coactivator 3 (Homo sapiens) (UniProt Q9Y6Q9). Kind of test: NCOA3 GAL4-fusion reporter inhibition – cell-based, luminescence, quadruplicate, confirmation (AID 588792;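 active = mean inhibition over 43.08%, the solvent-only control mean plus 3 SD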;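 also: 0% = DMSO treated cells and 100% = gossypol at 36 µM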). To be noted: HEK293 GAL4-SRC3 luciferase reporter, at 3.6 µM, stronger effect = higher value.
Test [2] concerns transactivating tegument protein VP16 (Human herpesvirus 1), Gal4-VP16 luciferase reporter. Kind of test: repression of VP16-driven luciferase reporter – cell-based, luminescence, high throughput, counter-screen for SRC3 inhibitor project (AID 588794). The settings on record: mammalian cells, at 3.6 µM, stronger effect = higher value.
The target in test [3] is Nuclear receptor coactivator 1 (Homo sapiens) (UniProt Q15788). Kind of test: NCOA1 GAL4-fusion reporter inhibition – cell-based, luminescence, quadruplicate, confirmation (AID 588820;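 active = mean inhibition above 46.68%, the untreated control wells mean plus 3 SD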;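 also: 0% = DMSO wells and 100% = gossypol 36 µM treated wells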). The settings on record: HEK293 GAL4-SRC1 luciferase reporter, at 3.6 µM, stronger effect = higher value.
Test [4] can be described thus: repression of VP16-driven luciferase reporter – cell-based, luminescence, high throughput, counter-screen for SRC1 inhibitor project (AID 588824; in the data active = inhibition above about 25%). The settings on record: cell-based VP16 transactivation luciferase luminescence; at 3.6 µM; stronger effect = higher value.

As usually defined, the inhibition is the drop in the measured response relative to a control, in per cent.

SMILES strings stand for the structures. Unmarked numbers belong to inactive results. The source made the active and inactive calls. Rule as the data show it, unless noted: active = inhibition above about 30%; inactive = the rest.

Nuclear receptor coactivator 3 (Homo sapiens), sequence (Q9Y6Q9 whole entry, looked up, the tested form may be a part): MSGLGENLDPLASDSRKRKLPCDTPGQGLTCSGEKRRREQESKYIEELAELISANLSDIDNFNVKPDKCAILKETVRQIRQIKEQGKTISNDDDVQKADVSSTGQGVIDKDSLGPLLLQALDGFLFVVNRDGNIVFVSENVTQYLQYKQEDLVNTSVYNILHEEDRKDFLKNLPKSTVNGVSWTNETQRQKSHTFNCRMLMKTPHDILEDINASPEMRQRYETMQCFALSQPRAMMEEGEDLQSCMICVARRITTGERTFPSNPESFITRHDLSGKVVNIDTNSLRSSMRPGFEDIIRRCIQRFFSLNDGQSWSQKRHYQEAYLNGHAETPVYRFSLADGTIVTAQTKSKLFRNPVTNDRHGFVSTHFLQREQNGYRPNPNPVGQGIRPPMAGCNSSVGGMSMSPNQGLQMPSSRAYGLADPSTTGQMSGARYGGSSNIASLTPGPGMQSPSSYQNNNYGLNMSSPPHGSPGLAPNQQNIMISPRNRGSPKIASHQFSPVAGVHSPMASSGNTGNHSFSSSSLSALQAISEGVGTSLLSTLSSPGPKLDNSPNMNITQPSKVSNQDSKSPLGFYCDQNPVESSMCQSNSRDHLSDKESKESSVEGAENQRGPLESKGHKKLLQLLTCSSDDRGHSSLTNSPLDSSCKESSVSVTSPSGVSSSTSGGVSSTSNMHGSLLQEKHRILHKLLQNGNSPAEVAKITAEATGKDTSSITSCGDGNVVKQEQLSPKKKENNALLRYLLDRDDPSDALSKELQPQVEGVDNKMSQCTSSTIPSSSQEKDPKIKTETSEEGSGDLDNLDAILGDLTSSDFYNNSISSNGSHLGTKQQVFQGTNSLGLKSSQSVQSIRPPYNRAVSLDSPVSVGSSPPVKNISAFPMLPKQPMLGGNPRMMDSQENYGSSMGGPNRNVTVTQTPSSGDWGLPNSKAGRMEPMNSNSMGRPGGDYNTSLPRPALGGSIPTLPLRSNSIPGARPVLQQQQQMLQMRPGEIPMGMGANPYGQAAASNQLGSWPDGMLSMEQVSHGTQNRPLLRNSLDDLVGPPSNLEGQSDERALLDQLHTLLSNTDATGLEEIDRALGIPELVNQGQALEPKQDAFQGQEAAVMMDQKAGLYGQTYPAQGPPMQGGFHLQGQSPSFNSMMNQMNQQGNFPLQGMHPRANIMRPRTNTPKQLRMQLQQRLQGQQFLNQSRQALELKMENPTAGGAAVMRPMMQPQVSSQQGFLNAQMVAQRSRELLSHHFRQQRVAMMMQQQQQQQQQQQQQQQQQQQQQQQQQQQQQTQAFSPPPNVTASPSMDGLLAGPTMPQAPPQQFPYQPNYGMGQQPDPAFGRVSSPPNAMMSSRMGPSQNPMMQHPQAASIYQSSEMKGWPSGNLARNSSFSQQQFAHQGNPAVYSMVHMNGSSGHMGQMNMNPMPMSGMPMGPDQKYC
Nuclear receptor coactivator 1 (Homo sapiens), sequence (Q15788 whole entry, looked up, the tested form may be a part): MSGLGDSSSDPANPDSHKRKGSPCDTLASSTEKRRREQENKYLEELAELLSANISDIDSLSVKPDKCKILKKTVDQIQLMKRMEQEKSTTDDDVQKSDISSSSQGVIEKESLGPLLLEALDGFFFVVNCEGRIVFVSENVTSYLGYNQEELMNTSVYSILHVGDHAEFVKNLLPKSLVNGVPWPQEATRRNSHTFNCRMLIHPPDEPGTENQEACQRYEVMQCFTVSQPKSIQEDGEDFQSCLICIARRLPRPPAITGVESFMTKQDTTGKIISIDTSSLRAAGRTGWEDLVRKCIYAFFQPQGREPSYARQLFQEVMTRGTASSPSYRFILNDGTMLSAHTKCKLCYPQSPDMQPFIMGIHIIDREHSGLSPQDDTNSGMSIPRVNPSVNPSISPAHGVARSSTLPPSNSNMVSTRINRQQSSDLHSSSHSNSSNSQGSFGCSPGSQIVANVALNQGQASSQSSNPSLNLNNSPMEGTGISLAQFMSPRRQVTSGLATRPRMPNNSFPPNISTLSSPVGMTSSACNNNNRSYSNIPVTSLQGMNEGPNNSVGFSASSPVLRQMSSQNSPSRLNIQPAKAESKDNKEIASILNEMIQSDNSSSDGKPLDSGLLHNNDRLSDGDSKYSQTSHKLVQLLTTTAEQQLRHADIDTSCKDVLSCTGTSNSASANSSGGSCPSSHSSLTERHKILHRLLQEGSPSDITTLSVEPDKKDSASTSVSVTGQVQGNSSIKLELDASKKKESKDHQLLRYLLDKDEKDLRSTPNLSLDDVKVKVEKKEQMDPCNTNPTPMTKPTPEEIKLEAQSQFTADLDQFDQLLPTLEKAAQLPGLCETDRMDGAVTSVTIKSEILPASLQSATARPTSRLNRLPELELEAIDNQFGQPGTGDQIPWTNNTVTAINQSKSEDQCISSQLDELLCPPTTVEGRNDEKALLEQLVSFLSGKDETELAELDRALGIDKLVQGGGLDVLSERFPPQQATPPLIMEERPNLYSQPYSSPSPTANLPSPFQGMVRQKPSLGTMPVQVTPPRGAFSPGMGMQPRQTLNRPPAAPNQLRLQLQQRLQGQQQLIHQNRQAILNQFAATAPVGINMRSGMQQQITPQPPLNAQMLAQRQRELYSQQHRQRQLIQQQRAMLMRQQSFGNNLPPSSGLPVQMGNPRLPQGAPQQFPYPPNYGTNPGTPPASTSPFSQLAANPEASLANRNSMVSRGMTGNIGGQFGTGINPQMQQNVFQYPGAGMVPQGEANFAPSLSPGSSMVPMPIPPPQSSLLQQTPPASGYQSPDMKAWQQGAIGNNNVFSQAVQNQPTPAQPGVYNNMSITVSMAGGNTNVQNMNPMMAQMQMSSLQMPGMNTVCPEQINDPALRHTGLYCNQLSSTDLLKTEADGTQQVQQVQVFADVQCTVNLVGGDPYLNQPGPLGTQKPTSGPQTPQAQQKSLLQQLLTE

For `c1ccc(-c2noc(-c3ccc4ccccc4c3)n2)nc1`, the inhibition in test [1] was 43.7% (active); in test [2], 19.2%; in test [3], -79.6%; in test [4] it was 23.7%.

On to `CC(C)(C)c1nnc(N/N=C/c2cc(Br)ccc2O)n(N)c1=O`, for which the inhibition was 79% (active) in test [1], 69.2% (active) in test [2], 72% (active) in test [3] and 63% (active) in test [4].

In the case of `Cc1ccc(S(=O)(=O)N(C)Cc2ccc(C(=O)N/N=C/c3ccc(OC(F)F)cc3OC(F)F)cc2)cc1`, the inhibition is 10.9% in test [1], 18.8% in test [2], -28.9% in test [3] and 20% in test [4].

Turning to `COc1ccc(-c2ncncc2-c2ccccc2)c(O)c1`, the inhibition in test [1] was 27%; in test [2], 17.1%; in test [3], 35%; in test [4], 14.7%.

Take `CCC(=O)Oc1c(C(=O)CC)cc2c(C)cc(=O)oc2c1C`: the inhibition in test [1] was 15.1%; in test [2], 17.6%; in test [3], 25.6%; in test [4], 15.6%.

Regarding `CCSCCc1nnc(NC(=O)Nc2cccc(C(F)(F)F)c2)s1`, the inhibition is 47.7% (active) in test [1], 43.8% (active) in test [2], 45.9% in test [3] and 28.4% (active) in test [4].

With `NC(=S)NN=Cc1nccc2c(N)cccc12`, the inhibition in test [1] is 72.3% (active); in test [2] it was 17.2%; in test [3], 47.8% (active); in test [4], 8.49%.

Turning to `O=C(CCl)N1N=C(c2ccco2)CC1c1cccs1` (stereo unspecified), the inhibition in test [1] is 55.1% (active); in test [2] it was 31.6% (active); in test [3] it was 15.3%; in test [4], 21.7%.

Turning to `COc1ccc(-c2coc3c(C(=O)Nc4cc(OC)c(OC)c(OC)c4)cccc23)c(C)c1`, the inhibition is 19.8% in test [1], 29.8% (active) in test [2], 0.16% in test [3] and 31.8% (active) in test [4].

On to `COC(=O)c1ccc2nc(NC(=O)C(C)(C)C)sc2c1`, for which the inhibition is -14.6% in test [1], -16.8% in test [2], -142% in test [3] and -60.1% in test [4].

Regarding `C#CC[N+](C)(C)CCCCCCCCCC`, the inhibition in test [1] is 18.6%; in test [2] it was 23.2%; in test [3] it was 9.87%; in test [4], 16.1%.

`COc1ccc(-c2nsc3c(N4CCCCC4)ncnc23)cc1`: the inhibition in test [1] was 32.4%; in test [2], 20.4%; in test [3], 1.39%; in test [4], -6.65%.

As to `Cc1c2ccncc2cc2c1[nH]c1ccccc12`, the inhibition in test [1] was 48.7% (active); in test [2], 33.5% (active); in test [3], 48.4% (active); in test [4] it was 19.9%.

Consider `CN(CC1CCCO1)S(=O)(=O)c1ccc(C(=O)Nc2nc3cc4c(cc3s2)OCO4)cc1` (stereo unspecified), for which the inhibition in test [1] was 14.7%; in test [2] it was 39.8% (active); in test [3], 0.14%; in test [4], 39.8% (active).

Turning to `COc1cc(Cl)cc(/C=N\NC(=O)c2ccc3c(c2)OCO3)c1O`, the inhibition in test [1] was 24.7%; in test [2], 33.3% (active); in test [3] it was 30.5%; in test [4] it was 33.6% (active).

On to `C[n+]1c2n(c3ccccc31)N=C(c1ccc(Br)cc1)CS2`, for which the inhibition in test [1] was 15.5%; in test [2], 24.7%; in test [3], -14.8%; in test [4] it was 30.4% (active).

Regarding `Clc1ccc(-c2csc3ncnc(NCCN4CCOCC4)c23)cc1`, the inhibition in test [1] is 32.2%; in test [2], 25.3%; in test [3] it was 46.6%; in test [4] it was 31.8% (active).

In the case of `Cc1c(-c2ccccc2)oc2c(C(=O)N3CCN(c4ccc([N+](=O)[O-])cc4)CC3)cccc2c1=O`, the inhibition in test [1] was 54.4% (active); in test [2], 32.5% (active); in test [3], 45.9%; in test [4], 27.3% (active).

Regarding `COc1cccc(/C=N/NC(=O)c2cc3c(OC)cccc3[nH]2)c1O`, the inhibition in test [1] was 28.5%; in test [2], 29%; in test [3] it was 37.1%; in test [4], 26% (active).

For the molecule `O=[N+]([O-])c1ccc(O)c(/C=N/Nc2ccc(Cl)nn2)c1`, the inhibition in test [1] was 87.2% (active); in test [2] it was 83.6% (active); in test [3], 73.1% (active); in test [4], 82.2% (active).

On to `Cc1ccc(C2CC(C(F)(F)F)n3nc(C(=O)NCc4c(C)nn(C)c4C)c(Cl)c3N2)cc1` (stereo unspecified), for which the inhibition in test [1] is 7.71%; in test [2] it was 15.1%; in test [3], -7%; in test [4], 10.9%.

With `COc1cccc(C(=O)Nc2nc(-c3ccc(S(=O)(=O)N4CCOCC4)cc3)cs2)c1`, the inhibition was 3.89% in test [1], 9.14% in test [2], -19.1% in test [3] and -0.53% in test [4].

Turning to `Cc1cc(C(=O)NNc2ccc(F)cc2)no1`, the inhibition in test [1] is 9%; in test [2], 7.33%; in test [3], -4.64%; in test [4], 8.26%.

With `Cc1cn([C@@H](CCCCNC(=O)OC(C)(C)C)C(=O)NCCCCCCCCCCC(=O)N2CCN(C(=O)OC(C)(C)C)CC2)nn1`, the inhibition in test [1] was 12.4%; in test [2] it was 25.6%; in test [3], 4.04%; in test [4], 41.8% (active).
